# Test results from the supplement of paper PMC10981050.
# Where “and” joins values, the source holds several entries; their conditions need not be identical. Equal values may be shown once. Where a name gives a salt, the structure may show the parent alone.
# Assays:
# Test in all cases: cell viability relative to vehicle control; higher = less cytotoxic
# Conditions in all cases: 10 µM
# K562 = test system: K562
# Summary of the method: (§1)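 Each screen used CRISPR-edited mutant and wild-type clones from four leukaemia lines. Compounds were acoustically dispensed at a single 10 µM dose, and CellTiter-Glo luminescence was read after 48 h with the supernatant first removed. Viability was analysed in Genedata Screener and given as percent of the on-plate vehicle control.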
# MARIMO = test system: MARIMO
# Summary of the method: as §1
# MOLM14 = test system: MOLM14
# Summary of the method: as §1
# OCI-AML2 = test system: OCI-AML2
# Summary of the method: as §1
Structure (SMILES),cell viability (K562; SRSF2 genotype: SRSF2 P95H/wt),cell viability (K562; SRSF2 genotype: SRSF2 wt/wt),cell viability (MARIMO; SRSF2 genotype: SRSF2 P95H/wt),cell viability (MARIMO; SRSF2 genotype: SRSF2 wt/wt),cell viability (MOLM14; SRSF2 genotype: SRSF2 P95H/wt),cell viability (MOLM14; SRSF2 genotype: SRSF2 wt/wt),cell viability (OCI-AML2; SRSF2 genotype: P95H/wt),cell viability (OCI-AML2; SRSF2 genotype: wt/wt)
CC1(C)[C@@H](O[C@H]2O[C@H](C(=O)O)[C@@H](O)[C@H](O)[C@H]2O[C@@H]2O[C@H](C(=O)O)[C@@H](O)[C@H](O)[C@H]2O)CC[C@]2(C)[C@H]3C(=O)C=C4[C@@H]5C[C@@](C)(C(=O)O)CC[C@]5(C)CC[C@@]4(C)[C@]3(C)CC[C@@H]12 [Dipotassium glycyrrhizinate],105% and 104%,102%,103%,112%,103%,103%,101%,105%
COc1cc2c(cc1O)C[C@H]1c3cc(O)c(OC)cc3CC[N@@+]1(C)C2 [Phellodendrine],104% and 97.8%,102%,98.9%,98.7%,111%,102%,101%,96.4%
CCCCCCOC(=O)NC(=N)c1ccc(NCc2nc3cc(C(=O)N(CCC(=O)OCC)c4ccccn4)ccc3n2C)cc1 [BIBR-1048 (Dabigatran)],67% and 66.3%,67.2%,55.2%,55%,0.49%,0.53%,55%,35.7%
N#Cc1c(NC(=O)c2cccc3ccccc23)sc2c1CCCC2 [JNK inhibitor IX],16.2% and 37.1%,34.9%,6.04%,9.03%,14.5%,3.68%,8.78%,12.3%
O=C1O[C@H]([C@@H](O)CO)C(O)=C1O [Vitamin C (Ascorbic acid)],89.8% and 88.3%,85.8%,100%,92.8%,90.8%,95.1%,91%,93%
O=C(c1ccc(Cl)cc1Cl)n1nnc2ccccc21,54.8% and 62.1%,70.3%,48.4%,46.2%,59.3%,49.6%,37.9%,29.3%
CCOc1ccc(Cc2cc([C@@H]3O[C@H](CO)[C@@H](O)[C@H](O)[C@H]3O)ccc2Cl)cc1 [Dapagliflozin],93.8% and 97.1%,105%,102%,96.9%,95.9%,99.4%,97.7%,105%
CCCN(CCC)S(=O)(=O)c1ccc(C(=O)O)cc1 [Probenecid (Benemid)],99.3% and 88.4%,91%,92.1%,101%,96.4%,97%,96.2%,88.9%
Nc1ccn([C@@H]2O[C@H](CO)[C@@H](O)C2(F)F)c(=O)n1 [Gemcitabine (Gemzar)],89% and 104%,101%,21.3%,24.4%,4.86%,1.1%,7.55%,8.99%
O=C(Nc1cccnc1)c1cc(-c2ccnc(F)c2)ccc1OCc1ccccc1,97.4% and 102%,94.6%,97.5%,102%,104%,98.7%,95.8%,95.6%
CCN=C1N[C@@H]2[C@@H](O)[C@H](O)[C@@H](CO)O[C@@H]2S1 [Thiamet G],99.9% and 104%,101%,103%,106%,92.8%,99.8%,101%,107%
CNc1nc(Nc2cnn(C3CCN(C4COC4)CC3F)c2Cl)ncc1C(F)(F)F (stereo unspecified),89.6% and 89%,91.7%,76.2%,80.1%,38.2%,36.4%,46.3%,47.6%
C/C=C(\C)C(=O)OC1c2c(ccc3ccc(=O)oc23)OC(C)(C)C1OC(=O)/C(C)=C/C (stereo unspecified) [Praeruptorin B],83.5% and 92.2%,90.4%,84.4%,111%,109%,94.7%,89.5%,91.6%
N[C@@H](CS)C(=O)O [L-Cysteine HCl],87.6% and 82.9%,82.4%,89%,97.7%,89.1%,87.8%,89.1%,94.3%
CN(C)c1nc(N(C)C)nc(N(C)C)n1 [Altretamine (Hexalen)],99.3% and 102%,99.7%,97.3%,95.2%,94%,98.5%,99.7%,98.4%
COC(=O)C1=C(C#N)NC(C)=C(C(=O)OC(C)C)C1c1cccc([N+](=O)[O-])c1 (stereo unspecified) [Nilvadipine (ARC029)],81.2% and 85.3%,80.7%,76%,79.7%,80.9%,84.7%,103%,97.2%
CN1CCC(COc2cnc(-c3cccc(Cn4nc(-c5cccc(C#N)c5)ccc4=O)c3)nc2)CC1,30.9% and 26.1%,30.5%,61.7%,63.6%,55.6%,47.5%,49.2%,52.8%
CN(C)CC/C=C1/c2ccccc2Sc2ccc(Cl)cc21 [Chlorprothixene],80.1% and 80.7%,87.8%,78.3%,76.7%,66.2%,82.1%,66.6%,68.2%
OC[C@H]1O[C@H](O[C@H]2O[C@H](CO)[C@@H](O)[C@H](O)[C@H]2O)[C@H](O)[C@@H](O)[C@@H]1O [D-(+)-Trehalose dihydrate],103% and 99.5%,102%,106%,111%,104%,108%,105%,108%
OC[C@H]1O[C@H](OC[C@H]2O[C@H](OC[C@H]3O[C@H](O[C@]4(CO)O[C@H](CO)[C@@H](O)[C@@H]4O)[C@H](O)[C@@H](O)[C@@H]3O)[C@H](O)[C@@H](O)[C@H]2O)[C@H](O)[C@@H](O)[C@H]1O [Stachyose],106% and 100%,99.7%,102%,109%,97.3%,105%,94.5%,93.5%
CCCCCCCCCCCCCCCC(=O)OCC [Ethyl palmitate],101%,97.9%,103%,106%,106%,101%,98%,107%
C1N2CN3CN1CN(C2)C3 [Methenamine (Mandelamine)],104% and 102%,99.1%,103%,108%,107%,105%,99%,112%
